Assay results taken from PubChem BioAssay AID836 (Columbia University Molecular Screening Center, 2007).
The campaign covered roughly 91,000 compounds. About 160 (0.18%) were called active. The full list was thinned out, with actives kept by preference. Unmarked numbers belong to inactive results.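 How the source made its calls: active means inhibition above the batch mean plus 3 SD and confirmed as a hit by visual image inspection (cut at about 30% in these data, passing the limit was not always enough); inconclusive means above the inhibition threshold but rejected on visual inspection; inactive means the rest.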

Experiment: disruptors of actin filament network in HUVEC – imaging, phalloidin staining, high-content imaging, primary screen (AID 836)
Settings: HUVEC TNFa F-actin phalloidin imaging, at 2 µM, stronger effect = higher value

| SMILES | inhibition |
| --- | --- |
| CCCn1nnnc1NC(=O)COc1ccc(Cl)cc1C | 0.8% |
| Cc1cccc(COc2ccccc2/C=N/Nc2ccc([N+](=O)[O-])cc2)c1 | 15.8% |
| O=C(Nc1cc(C(F)(F)F)ccc1Cl)c1cc2nc3c(c(C(F)(F)F)n2n1)CCCC3 | 0.6% |
| C=CCNC(=S)NNc1ncnc2sc3c(c12)CC(C)(C)OC3 | -11.6% |
| COc1nc(-c2ccc(Cl)cc2)ccc1-c1noc(-c2cccs2)n1 | 19.6% |
| CCOC(=O)CSc1ncc(-c2cccc(Cl)c2)cn1 | -17.9% |
| NC(=O)C1(N2CCCCC2)CCN(C(=S)Nc2ccc(Cl)cc2)CC1 | -20.4% |
| Cc1ccc(C)c(NC(=O)C2Cc3ccccc3CN2C(=O)OCc2ccccc2)c1 (centres undefined) | 26.6% |
| CCCc1ccc(-c2c(C)sc(NC(=O)c3ccnn3C)c2C#N)cc1 | 10% |
| CCCCOC(=O)NCN1C(=O)C2C3C=CC(C3)C2C1=O (centres undefined) | 11.5% |
| O=C1CCCC2=C1C(c1ccccc1)n1c(s/c(=C/c3cccc(F)c3)c1=O)=N2 (centres undefined) | 0.6% |
| COc1cc(C(=O)NC(=S)NCc2ccco2)cc(OC)c1OC | -26% |
| N#C/C(=C(/O)Cc1cccc2ccccc12)c1nc2ccccc2s1 | 18.2% |
| c1ccc2c(CSCc3nc4ccccc4[nH]3)cccc2c1 | -12.1% |
| O=C(CCc1ccc(S(=O)(=O)N2CCOCC2)cc1)Nc1ccc2ccccc2c1 | -5% |
| COc1cc(/C=N\NC(=O)C2C(=O)NCC2c2ccccc2)cc(OC)c1O (centres undefined) | 2% |
| C=CCn1c(-c2ccc(Cl)cc2)ccc(C#N)c1=O | -30.7% |
| Cc1ccc(-c2nc3ccccc3[nH]2)cc1NC(=O)c1sc2ccccc2c1Cl | -19% |
| CC(=O)c1cn(CCCCCCCCCCn2cc(C(C)=O)c(=O)[nH]c2=O)c(=O)[nH]c1=O | 6.8% |
| CCCCCCOC(=O)NCC(O)c1ccccc1 (centres undefined) | 61.8% (active) |

| SMILES | inhibition |
| --- | --- |
| O=C(CSCc1c(Cl)cccc1Cl)NN1C(=O)c2ccccc2C1=O | 11.9% |
| O=C(Cn1ccc([N+](=O)[O-])n1)NCc1cccs1 | -5.1% |
| Cc1occc1C(=O)NNC(=S)NCC(C)C | -20.3% |
| COc1ccc(C(=S)Nc2ccccc2)cc1 | 2.8% |
| O=[N+]([O-])c1cccc(-c2nnc3c4ccccc4c4ccccc4n23)c1 | 5.3% |
| O=C(O)COc1ccc(-c2nccc(-c3cccs3)n2)cc1 | 29.5% |
| O=C(c1ccccc1)c1cc(-c2ccccn2)c(N2CCOCC2)s1 | -8.8% |
| COc1ccccc1NC(=O)[C@H](COCc1ccccc1)NC(=O)OC(C)(C)C | -9.9% |
| COc1ccc(Cl)cc1NC(=O)CN(C)C(=O)CNC(=O)C12CC3CC(CC(C3)C1)C2 | 16% |
| CCOC(=O)N1CCN(c2c(NCCCN3CCCC(C)C3)c(=O)c2=O)CC1 (centres undefined) | 8.2% |
| CC(C)(C)Cc1nnc(NC(=O)c2cc(-c3ccccc3)nc3ccccc23)s1 | 15.7% |
| CCOC(=O)NNC(=O)c1ccc(Cl)cc1 | 18% |
| CCC(=O)NC(NCC1CCCO1)C(Cl)(Cl)Cl (centres undefined) | -23.7% |
| Cc1cccc(-n2cnc(C(=O)Nc3cccnc3)c2)n1 | 1.4% |
| O=C(Nc1ccc(Cl)cc1)OCc1cc(-c2ccccc2)on1 | -6.9% |
| N#C/C(=C1/CCCN1)c1ccccn1 | -5.5% |
| COc1cc(/C=C(/NC(=O)c2ccccc2)C(=O)Nc2cccc(O)c2)c([N+](=O)[O-])cc1OC | 7.4% |
| Cc1cc(=O)oc2cc(OC(C)C(=O)Nc3ccc(N4CCOCC4)cc3)ccc12 (centres undefined) | 0.5% |
| CSc1ccccc1-c1nnc(-c2ccc(Cl)cc2)o1 | -9.7% |
| O=C(COc1ccc(Br)cc1F)NC1CCN(Cc2ccccc2)CC1 | -0.2% |

| SMILES | inhibition |
| --- | --- |
| O=C(CSc1ccc(/C=N/NC(=O)c2cccc(F)c2)o1)Nc1ccccc1 | 1.1% |
| CC(Oc1ccc(-c2ccccc2)c(F)c1)c1ccn(S(=O)(=O)c2cccc3ccccc23)n1 (centres undefined) | 1.3% |
| Cc1ccc(NC(=S)Nc2ncccc2C)c(C)c1 | -17.2% |
| COc1cccc(NC(=O)C2c3cc(OC)c(OC)cc3C(=O)N(C)C2c2cccnc2)c1 (centres undefined) | 29% |
| Cc1ccc2nc(Nc3ccccc3O)nc(-c3ccccc3)c2c1 | -0.7% |
| C/C(=N/NC(=O)c1ccc(NC(=O)c2ccc(F)cc2)cc1)c1ccccc1 | -18.2% |
| CC(=O)c1nn(-c2cccc(Br)c2)cc1C(=O)c1cccc2ccccc12 | 18.2% |
| CC(C)(C)NS(=O)(=O)c1ccc(NC(=O)NC2CCCCC2)cc1 | 2.8% |
| CC(CNc1ccc([N+](=O)[O-])cc1)NC(=O)c1ccccc1Br (centres undefined) | -6.1% |
| COc1ccccc1OCCNc1cc(N2CCOCC2)ccc1[N+](=O)[O-] | 5.1% |
| CC(C)NC(=O)NC(=O)COC(=O)c1ccc(NC(=O)CC#N)cc1 | 2% |
| O=C(CNC(=O)c1cc2c(s1)CCC2)Nc1ccccc1Br | 9.1% |
| Cc1c(C(=O)NCc2ccccc2)cnn1-c1ccccc1 | -6.2% |
| COc1ccc(/C=C(/NC(=O)c2ccc(C)cc2)c2nc3ccccc3[nH]2)cc1OC | 24.6% |
| O=C(CN1CCCCCC1)Nc1ccc(Br)cc1Br | 12.8% |
| O=C(CCc1ccc(S(=O)(=O)NC2CCCCC2)cc1)NCc1ccccc1 | -16.8% |
| O=C(/C=C/c1ccccc1)N/C(=C/c1ccccc1)C(=O)Nc1ccccc1O | -50.9% |
| O=C(NC1CCN(C(=S)NCc2ccco2)CC1)c1ccc(F)cc1 | 9.8% |
| N#CC1=C(N)N(c2ccc(F)cc2)C(=O)C1 | -25.3% |
